In PubChem BioAssay AID1224864 (Chung Lab, Department of Pediatrics, Emory University, 2016) one finds plasma membrane CFTR intensity and total CFTR intensity data, which are given here for 44 compounds.

Structures are written as SMILES. About 20 (1%) of roughly 2,000 compounds were called active. The rule behind the calls is not given here. Shown is part of a subset that was picked to be rich in actives. Residues, ends and D or L forms follow the SMILES beside them.

The target in the assay is Cystic fibrosis transmembrane conductance regulator (Homo sapiens) (UniProt P13569). The assay is described as follows: F508del-CFTR plasma membrane relocalization enhancers – imaging, HeLa, high-content microscopy, immunofluorescence, primary screen (AID 1224864).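 For plasma membrane CFTR intensity: mean immunofluorescence in a thin cell-margin band taken as plasma membrane.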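 Note: HeLa cells stably expressing F508del-CFTR stained with 3G11 antibody against NBD1.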 To be noted: PM immunofluorescence imaging, 24 h, at 10 µM, stronger effect = higher value, relative to vehicle wells set at 100; total CFTR intensity: measured here: total cellular F508del-CFTR signal.
Sequence of Cystic fibrosis transmembrane conductance regulator (Homo sapiens) (P13569 whole entry, looked up, stated change not applied): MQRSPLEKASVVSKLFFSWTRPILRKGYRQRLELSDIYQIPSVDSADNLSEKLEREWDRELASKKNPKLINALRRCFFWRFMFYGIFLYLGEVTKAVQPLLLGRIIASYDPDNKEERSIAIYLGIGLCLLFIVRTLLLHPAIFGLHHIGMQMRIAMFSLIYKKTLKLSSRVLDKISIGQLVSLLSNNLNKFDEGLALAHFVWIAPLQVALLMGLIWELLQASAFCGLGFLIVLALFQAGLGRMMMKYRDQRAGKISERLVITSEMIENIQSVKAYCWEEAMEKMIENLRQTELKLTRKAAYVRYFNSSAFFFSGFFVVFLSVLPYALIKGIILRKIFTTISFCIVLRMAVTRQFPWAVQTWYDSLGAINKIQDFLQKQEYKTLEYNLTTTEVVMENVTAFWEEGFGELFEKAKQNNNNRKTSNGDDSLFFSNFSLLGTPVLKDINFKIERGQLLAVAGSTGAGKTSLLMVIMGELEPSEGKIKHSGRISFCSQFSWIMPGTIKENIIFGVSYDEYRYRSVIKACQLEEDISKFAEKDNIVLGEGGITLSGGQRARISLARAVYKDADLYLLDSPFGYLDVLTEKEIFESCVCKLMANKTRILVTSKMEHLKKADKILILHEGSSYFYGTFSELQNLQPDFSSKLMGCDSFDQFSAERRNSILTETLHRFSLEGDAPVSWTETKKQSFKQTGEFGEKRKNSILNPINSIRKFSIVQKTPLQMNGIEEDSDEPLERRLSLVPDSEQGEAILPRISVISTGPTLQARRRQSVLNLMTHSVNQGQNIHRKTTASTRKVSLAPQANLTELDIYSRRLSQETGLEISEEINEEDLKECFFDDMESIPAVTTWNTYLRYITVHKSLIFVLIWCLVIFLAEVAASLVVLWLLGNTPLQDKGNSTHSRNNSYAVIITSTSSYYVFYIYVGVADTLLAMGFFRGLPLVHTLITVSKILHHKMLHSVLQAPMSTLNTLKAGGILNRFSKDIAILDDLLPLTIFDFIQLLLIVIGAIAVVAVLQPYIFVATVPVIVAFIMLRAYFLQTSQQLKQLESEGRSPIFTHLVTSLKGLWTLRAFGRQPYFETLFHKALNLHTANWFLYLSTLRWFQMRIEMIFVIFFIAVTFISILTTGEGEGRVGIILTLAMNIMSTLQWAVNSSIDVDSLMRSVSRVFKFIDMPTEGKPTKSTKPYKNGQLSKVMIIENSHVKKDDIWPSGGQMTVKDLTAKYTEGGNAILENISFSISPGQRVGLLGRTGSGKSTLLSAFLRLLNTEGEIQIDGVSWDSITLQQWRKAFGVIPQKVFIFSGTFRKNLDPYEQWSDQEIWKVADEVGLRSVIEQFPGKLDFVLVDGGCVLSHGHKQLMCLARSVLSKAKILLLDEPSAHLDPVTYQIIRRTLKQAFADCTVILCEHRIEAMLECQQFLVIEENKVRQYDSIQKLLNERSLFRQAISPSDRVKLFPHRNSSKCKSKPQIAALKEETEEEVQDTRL
For the compound `CC(C)CN(C)Cc1c(C(=O)N2CCc3ccccc3C2)nc2ccc(Cl)cn12`, the plasma membrane CFTR intensity was 77% (inactive) and the total CFTR intensity worked out at 81%.

With `O=c1nc2n(c3c1oc1ccccc13)Cc1ccccc1-2`, the plasma membrane CFTR intensity is 131% (inactive) and the total CFTR intensity was 133%.

Turning to `S=C(NCc1ccccc1)NCc1cccc(CNC(=S)NCc2ccccc2)c1`, the plasma membrane CFTR intensity was 79% (inactive) and the total CFTR intensity was 81%.

Consider `CC(=O)N1CC23C=CC(CC2CC12CCCCCC2)O3` (stereo not drawn), for which the plasma membrane CFTR intensity is 73% (inactive) and the total CFTR intensity was found to be 77%.

In the case of `CCOCc1cc(C)[nH]c(=O)c1C#N`, the plasma membrane CFTR intensity is 80% (inactive) and the total CFTR intensity came to 83%.

With `S=C(c1ccc2c(c1)OCO2)N1CCCCC1`, the plasma membrane CFTR intensity was 83% (inactive) and the total CFTR intensity was 85%.

In the case of `CCN1C(=O)C(CC(=O)Nc2ccc(F)cc2)N(Cc2ccc3c(c2)OCO3)C1=S` (stereo not drawn), the plasma membrane CFTR intensity is 81% (inactive) and the total CFTR intensity was 81%.

`CC(C)COC(=O)C1C(=O)CC(C)(O)C(C(=O)OCC(C)C)C1c1cccnc1` (stereo not drawn): the plasma membrane CFTR intensity is 93% (inactive) and the total CFTR intensity came out at 100%.

On to `Cc1cccc2c(C(=O)O)cc(-c3cccnc3)nc12`, for which the plasma membrane CFTR intensity is 94% (inactive) and the total CFTR intensity was 93%.

As to `Cc1ccc(-c2nn(-c3cccc(F)c3)cc2CN2CCN(c3ccccn3)CC2)o1`, the plasma membrane CFTR intensity was 69% (inactive) and the total CFTR intensity came to 69%.

On to `CCn1c(C)cc2c(c1=O)C(c1ccccc1)C(C(=O)OC)=C(N)O2` (stereo not drawn), for which the plasma membrane CFTR intensity was 90% (inactive) and the total CFTR intensity was found to be 94%.

Consider `C#C[C@]1(O)CC[C@H]2[C@@H]3CCc4cc(O)ccc4[C@H]3CC[C@@]21C`, for which the plasma membrane CFTR intensity was 113% (inactive) and the total CFTR intensity is 106%.

Take `CO[C@H]1C=CO[C@@]2(C)Oc3c(C)c(O)c4c(O)c(c(/C=N/N5CCN(C)CC5)c(O)c4c3C2=O)NC(=O)C(C)=CC=C[C@H](C)[C@H](O)[C@@H](C)[C@@H](O)[C@@H](C)[C@H](OC(C)=O)[C@@H]1C`: the plasma membrane CFTR intensity was 113% (active) and the total CFTR intensity was determined as 137%.

As for `C=CCC1(Cl)C(=O)C(Cl)=C(N2CCOCC2)C1(OC)OC` (stereo not drawn), the plasma membrane CFTR intensity is 77% (inactive) and the total CFTR intensity was determined as 77%.

On to `COc1cc(CNc2nnnn2C)ccc1OCc1ccc(F)cc1Cl`, for which the plasma membrane CFTR intensity was 79% (inactive) and the total CFTR intensity turned out to be 78%.

Regarding `Cn1c(=O)c2c(ncn2Cc2ccccc2)n(C)c1=O`, the plasma membrane CFTR intensity was 81% (inactive) and the total CFTR intensity stood at 82%.

Take `CCNC(=O)c1sc2cc(C)ccc2c1Cl`: the plasma membrane CFTR intensity is 92% (inactive) and the total CFTR intensity is 95%.

In the case of `CCN(CC)CCOC(=O)C(c1ccccc1)c1ccccc1`, the plasma membrane CFTR intensity was 86% (inactive) and the total CFTR intensity stood at 84%.

In the case of `CC1(C)C(=O)OC(c2cccs2)C2(CCCCC2)C1=O` (stereo not drawn), the plasma membrane CFTR intensity was 102% (inactive) and the total CFTR intensity came to 110%.

Turning to `C#C[C@]1(O)CC[C@H]2[C@@H]3CCc4cc(OC5CCCC5)ccc4[C@H]3CC[C@@]21C`, the plasma membrane CFTR intensity was 41% (inactive) and the total CFTR intensity was 30%.

In the case of `CNC[C@H](O)c1ccc(O)c(O)c1`, the plasma membrane CFTR intensity was 101% (active) and the total CFTR intensity is 120%.

With `Cc1ncoc1C(=O)N1CCCC(C(=O)c2ccc(-c3ccccc3)c(F)c2)C1` (stereo not drawn), the plasma membrane CFTR intensity is 82% (inactive) and the total CFTR intensity stood at 75%.

With `COc1ccc2[nH]c3c(c2c1)CCNC3C1CC=C(C)CC1` (stereo not drawn), the plasma membrane CFTR intensity was 99% (inactive) and the total CFTR intensity came out at 117%.

For `CC(=O)NC(CC(C)C)C(=O)NC(Cc1ccccc1)C(N)=O` (stereo not drawn) (Ac-Leu-Phe-NH2; configuration not given here), the plasma membrane CFTR intensity is 91% (inactive) and the total CFTR intensity was 94%.

For `COc1ccc(CCNC(=S)NC(=O)/C=C/c2ccc(C)cc2)cc1OC`, the plasma membrane CFTR intensity is 82% (inactive) and the total CFTR intensity was 81%.

Turning to `CN1C(=O)C(O)(CC(=O)c2ccccc2O)c2cc(Br)ccc21` (stereo not drawn), the plasma membrane CFTR intensity was 159% (inactive) and the total CFTR intensity is 190%.

Regarding `O=C(OCC1CCCN2CCCCC12)c1ccc2c(c1)OCO2` (stereo not drawn), the plasma membrane CFTR intensity is 85% (inactive) and the total CFTR intensity worked out at 81%.

With `CC(C)NC[C@@H](O)c1ccc(O)c(O)c1`, the plasma membrane CFTR intensity is 100% (inactive) and the total CFTR intensity worked out at 111%.

Take `Cc1ncc(CN2CCC(CO)(CCc3ccccc3)CC2)s1`: the plasma membrane CFTR intensity was 75% (inactive) and the total CFTR intensity worked out at 75%.

Take `CC(C)=CCC/C(C)=C/CC/C(C)=N/O`: the plasma membrane CFTR intensity was 84% (inactive) and the total CFTR intensity turned out to be 87%.

Take `CC(NC(=O)c1cccnc1)C(=O)O` (stereo not drawn): the plasma membrane CFTR intensity was 75% (inactive) and the total CFTR intensity was 73%.

In the case of `O=c1[nH]c(Cc2ccccc2)nc2c1oc1ccccc12`, the plasma membrane CFTR intensity is 78% (inactive) and the total CFTR intensity worked out at 79%.

For the compound `CC(C)C(CCN1C(=O)CCC1=O)C1CCOC(C)(C)C1` (stereo not drawn), the plasma membrane CFTR intensity is 87% (inactive) and the total CFTR intensity was found to be 90%.

For `Cn1cc(CN2CCC(C(=O)N3CCCCC3)CC2)c(-c2ccccc2F)n1`, the plasma membrane CFTR intensity is 79% (inactive) and the total CFTR intensity is 72%.

`Cc1ccc2c(c1)c1c(n2C)C(=O)CCC1`: the plasma membrane CFTR intensity was 76% (inactive) and the total CFTR intensity came out at 75%.

In the case of `CCOC(=O)C(=O)Nc1ccc(Oc2ccccc2)cc1`, the plasma membrane CFTR intensity is 85% (inactive) and the total CFTR intensity came to 84%.

In the case of `COc1ccc2[nH]cc(CCNC(=O)C3CCCNC3=O)c2c1` (stereo not drawn), the plasma membrane CFTR intensity is 87% (inactive) and the total CFTR intensity came to 85%.

As to `CC12CCC(C(=O)NNc3ccccc3)(C(=O)C1=O)C2(C)C` (stereo not drawn), the plasma membrane CFTR intensity is 92% (inactive) and the total CFTR intensity was found to be 88%.

With `COc1cc(C(=O)Nc2ccc(N(C)C)cc2)c([N+](=O)[O-])cc1OC`, the plasma membrane CFTR intensity was 100% (inactive) and the total CFTR intensity is 106%.

As to `COc1ccc(OC)c(NC2=C(Cl)C(=O)N(Cc3ccccc3)C2=O)c1`, the plasma membrane CFTR intensity is 88% (inactive) and the total CFTR intensity worked out at 100%.

For the compound `NS(=O)(=O)c1cc2c(cc1Cl)NC(CSCc1ccccc1)=NS2(=O)=O`, the plasma membrane CFTR intensity is 84% (inactive) and the total CFTR intensity was found to be 85%.

With `COC1CCN(C(=O)c2ccc(OC3CCN(Cc4ccccn4)CC3)cc2)CC1`, the plasma membrane CFTR intensity was 81% (inactive) and the total CFTR intensity came to 75%.

As for `CC(C)CN1CCN(Cc2cccn2-c2ccccn2)CC1CCO` (stereo not drawn), the plasma membrane CFTR intensity was 88% (inactive) and the total CFTR intensity came to 88%.

In the case of `O=C(Cc1ccccc1)NNC(=O)Cc1ccccc1`, the plasma membrane CFTR intensity is 74% (inactive) and the total CFTR intensity is 77%.
